Source: paper PMC4336329 (PLoS ONE, 2015)
The campaign covered roughly 310,000 compounds. About 14,000 (4.5%) showed an effect of 50% or more. Effects have a minus sign here. The sample holds strong results, similar compounds and a random draw of the others, so the mix is not that of the screen.

What follows are compounds tested against human ether-à-go-go-related gene (hERG) potassium channel (human, UniProt Q12809) (assay: primary screen, population patch clamp on CHO cells stably expressing hERG; higher = less effect of the substance).
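Note: peak tail current of the secondary pulse compared with the same well before compound.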

Sequence of human ether-à-go-go-related gene (hERG) potassium channel (Q12809 whole entry, looked up): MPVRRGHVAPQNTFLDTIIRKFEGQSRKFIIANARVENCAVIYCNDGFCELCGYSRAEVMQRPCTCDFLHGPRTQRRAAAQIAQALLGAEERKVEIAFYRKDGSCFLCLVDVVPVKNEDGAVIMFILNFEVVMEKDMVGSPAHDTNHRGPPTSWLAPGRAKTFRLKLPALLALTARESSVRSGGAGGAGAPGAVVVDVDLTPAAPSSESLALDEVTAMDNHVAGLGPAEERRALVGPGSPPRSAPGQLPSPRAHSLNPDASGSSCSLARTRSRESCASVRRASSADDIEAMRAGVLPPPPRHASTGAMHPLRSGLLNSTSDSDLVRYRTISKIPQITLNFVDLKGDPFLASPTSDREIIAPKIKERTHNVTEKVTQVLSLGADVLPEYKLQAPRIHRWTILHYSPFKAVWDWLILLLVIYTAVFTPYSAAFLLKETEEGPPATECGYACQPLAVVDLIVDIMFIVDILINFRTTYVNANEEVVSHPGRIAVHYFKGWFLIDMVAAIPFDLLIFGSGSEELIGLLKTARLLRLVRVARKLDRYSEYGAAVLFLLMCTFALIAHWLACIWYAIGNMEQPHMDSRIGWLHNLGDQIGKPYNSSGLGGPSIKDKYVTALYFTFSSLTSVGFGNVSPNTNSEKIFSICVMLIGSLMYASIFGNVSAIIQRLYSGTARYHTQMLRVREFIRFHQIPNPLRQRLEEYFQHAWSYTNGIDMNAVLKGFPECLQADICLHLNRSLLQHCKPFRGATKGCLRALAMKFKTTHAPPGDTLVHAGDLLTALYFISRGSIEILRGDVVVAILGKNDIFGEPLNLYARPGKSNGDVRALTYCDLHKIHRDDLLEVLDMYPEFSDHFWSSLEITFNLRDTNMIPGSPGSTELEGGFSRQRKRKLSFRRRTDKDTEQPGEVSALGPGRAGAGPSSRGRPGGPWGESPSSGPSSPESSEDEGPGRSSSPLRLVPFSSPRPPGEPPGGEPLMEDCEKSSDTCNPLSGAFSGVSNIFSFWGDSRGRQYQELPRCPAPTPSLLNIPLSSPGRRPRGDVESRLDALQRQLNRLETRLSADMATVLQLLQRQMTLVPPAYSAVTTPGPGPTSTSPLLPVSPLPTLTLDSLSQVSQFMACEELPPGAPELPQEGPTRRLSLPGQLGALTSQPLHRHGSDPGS

Row | Structure (SMILES) | hERG current change (%, negative = inhibition) at 10uM [%]
1 | O=C(c1cccc(F)c1)N1CCC2(CC1)NCCc1[nH]cnc12 | 6.92
2 | CCOC(=O)c1sc2nc(CSc3ccccc3)nc(N3CCC(C(N)=O)CC3)c2c1C | 17.5
3 | C/C(Cl)=C\Cn1c(NCCc2ccccc2)nc2c1c(=O)n(C)c(=O)n2C | -9.3
4 | COc1ccc(C(=O)NCCN2CCN(C(=O)c3ccc(OC)c(OC)c3)CC2)cc1OC | 14.5
5 | C=CCOc1cccc(C2C(C(=O)c3ccc(C)o3)=C(O)C(=O)N2CCCn2ccnc2)c1 (centres unmarked) | 9.13
6 | CC(C)(C)CNC(CO)C12CC3CC(CC(C3)C1)C2.Cl (centres unmarked) | -4.3
7 | CCOC(=O)c1cc(-c2ccc(N3CCOCC3)cc2)nn1-c1ccccc1 | -48.9
8 | O=C(Nc1nc2ccccc2[nH]1)c1ccc(Cl)c(S(=O)(=O)N2CCCC2)c1 | -9.28
9 | Cc1ccc(Nc2nc(=O)[nH]nc2C)cc1 | -9.45
10 | Cc1onc(-c2ccccc2)c1C(=O)N1CCN(S(=O)(=O)c2ccccc2C(F)(F)F)CC1 | 22.6
11 | CN1CCN(c2ccccc2NC(=O)C(Cc2ccccc2)n2cccc2)CC1 (centres unmarked) | -65.6
12 | c1ccc(CNc2nc3ccccc3n3cnnc23)nc1 | 0.696
13 | CCOC(=O)c1c(NC(=O)CC)sc2c1CCN(Cc1ccccc1)C2.Cl | -14.5
14 | COc1cc2cc(C(c3nnnn3Cc3ccc(F)cc3)N3CCCCCC3)c(=O)[nH]c2cc1OC (centres unmarked) | -74
15 | COC(=O)c1ccc(/C=C/C(=O)OCC(=O)Nc2ncc(Cl)cc2Cl)cc1 | -19.9
16 | C=CC(=O)N=c1sc2ccccc2n1-c1ccccc1 | -6.08
17 | NC(=O)CSc1nc2c(sc3ccccc32)c(=O)n1CCCC(=O)NCC1CCCO1 (centres unmarked) | -16.8
18 | Cl.Cn1c(=N)n(CC(O)c2ccco2)c2ccccc21 (centres unmarked) | -9.79
19 | COc1ccc(CN2CCN(Cc3ccc(C)cc3)C(CCO)C2)cc1OC (centres unmarked) | -54.3
20 | COc1cc(OC)c(OC)cc1CCC(C)NC(=O)Cc1ccccc1 (centres unmarked) | 5.68
21 | CCCOc1ccc(C(=O)ON=C2CCN(C)CC2)cc1.Cl | -9.07
22 | Cc1cccc(NC(=S)N(CCN(C)C)Cc2cccs2)c1 | -25.8

Row | Structure (SMILES) | hERG current change (%, negative = inhibition) at 10uM [%]
23 | CC(O)C[NH+]=c1cc(-c2ccccc2)oc2ccc(Cl)cc12.F[B-](F)(F)F (centres unmarked) | -69.4
24 | Cc1ccc(C2OC(=O)C=C2c2ccccc2)cc1 (centres unmarked) | 3.71
25 | CCCCCCCNC(=O)COc1ccc2c(c1)C(=O)CC(C)(C)O2 | -14.4
26 | Cc1ccc2c(c1)sc1nc(=O)n(-c3ccc(Cl)cc3)c(=O)n12 | 6.6
27 | CNC(=S)N1CCN(c2ccc(Cl)c(Cl)c2)CC1 | -6.17
28 | O=C(CCS(=O)(=O)Cc1ccccc1)N1CCN(Cc2ccccc2)CC1 | -22.1
29 | CCn1c(SCc2ccc(C(=O)Nc3nccs3)cc2)nnc1-c1ccc(N)cc1 | -22.2
30 | CCCCS(=O)(=O)Nc1ccc(C(=O)NCC2CCCO2)cc1 (centres unmarked) | -4.69
31 | Cn1cc(CN2CCC(n3nccc3NC(=O)CCCc3ccccc3)CC2)cn1 | 5.95
32 | O=[N+]([O-])c1ccc(C(O)CN2CCN(c3ccccc3)CC2)cc1 (centres unmarked) | -50.3
33 | NS(=O)(=O)c1ccc(CCNC(=O)CSc2nc3ccccc3c(=O)n2CCN2CCOCC2)cc1 | 41.4
34 | Cc1nc(SCC(=O)Nc2ccc(C)c(F)c2)c2oc3ccccc3c2n1 | 4.4
35 | O=C(/C=C/c1ccccc1)N(Cc1cccs1)C1CCS(=O)(=O)C1 (centres unmarked) | -30.3
36 | COc1ccc(CN(C(=O)c2cnccn2)C(C(=O)Nc2ccc(F)cc2)c2ccccc2)cc1 (centres unmarked) | -68.2
37 | O=C(CCN1C(=O)/C(=C/c2ccccc2Cl)SC1=S)NNC(=O)c1ccccc1O | -6.37
38 | COc1ccc(N2CCN(S(=O)(=O)c3ccc4c(c3)NC(=O)CC(=O)N4)CC2)cc1 | 13.2
39 | Cn1c(CSCc2ccc(F)cc2)nnc1SCC(=O)N1CCN(c2ccccc2)CC1 | -70.7
40 | O=P(C1=C(N2CCOCC2)/C(=C\c2ccccc2)CC1)(N1CCOCC1)N1CCOCC1 | -25.3
41 | COc1cc(NC(=O)CN2C(=O)NC(c3ccccc3)(c3ccccc3)C2=O)cc(OC)c1 | 5.79
42 | O=C(c1ccncc1)N1CCN(C(=O)c2ccncc2)CC1 | 12
43 | CCOc1ccc2nc(NC(=O)C3CCN(C(=O)c4ccco4)CC3)sc2c1 | 10.1
44 | O=C(c1ccco1)N1CCN(S(=O)(=O)c2ccc(Br)s2)CC1 | -16

Row | Structure (SMILES) | hERG current change (%, negative = inhibition) at 10uM [%]
45 | COCCN(C(=O)CSc1nnc(C)n1-c1ccc(C)cc1)c1c(N)n(Cc2ccccc2)c(=O)[nH]c1=O | -2.83
46 | COc1ccccc1/C=C/C(=O)NCC(=O)N/N=C/c1ccccc1[N+](=O)[O-] | -36.9
47 | Cc1ccc(-n2c(SCc3ccc(C#N)cc3)nnc2-c2ccccn2)cc1 | -48.7
48 | O=C(O)CCCC(=O)Nc1ccc(Cl)cc1 | 21.6
49 | Cc1ccc(C2(C)NC(=O)N(CC(=O)N3CCN(S(=O)(=O)c4ccc(Cl)s4)CC3)C2=O)cc1 (centres unmarked) | -58
50 | COc1ccc(CNC(=O)C(c2ccco2)N(Cc2cccs2)C(=O)Cc2cccs2)cc1 (centres unmarked) | 10.6
51 | Clc1c2c(nc3ccccc13)CCC2 | 16.4
52 | Cc1ccc(NC(=O)COc2ccc(Br)cc2C)cc1 | 0.803
53 | CC1(C)CC2CC(C)(CN2C(=O)COC(=O)CNC(=O)c2ccc(Cl)c(Cl)c2)C1 (centres unmarked) | -20.9
54 | Cc1c(CCO)c(=O)[nH]n1C(=O)c1c(F)cccc1F | -1.76
55 | COc1ccc(C(=O)N2CCN(C3CCN(Cc4ccccc4)CC3)CC2)cc1OC | -42.8
56 | COc1ccc(C(=O)Nc2ccccc2C(=O)N2CCCCCC2)cc1OC | -10.5
57 | CCCCN(C(=O)Cc1ccc(S(=O)(=O)N2CCOCC2)s1)c1c(N)n(CCCC)c(=O)[nH]c1=O | 0.586
58 | O=C(NCCS(=O)(=O)c1ccc(Br)cc1)c1ccc(Cl)cc1 | -2.62
59 | COc1cccc(N2CCN(CC(=O)Nc3ccccc3C(=O)NCc3ccccc3)CC2)c1 | -60.9
60 | CCOC(=O)c1ccc(N2C(=O)CC(Nc3ccc(CCO)cc3)C2=O)cc1 (centres unmarked) | -25.5
61 | O=C(CCNC(=O)C1CCN(S(=O)(=O)c2ccccc2)CC1)Nc1cccc(C(F)(F)F)c1 | -45.1
62 | O=C(CSc1nc2ccccc2c(=O)n1CC1CCCO1)Nc1ccccc1 (centres unmarked) | -14.1
63 | O=C(O)C(=O)O.OCCNCCCOc1ccc(Cl)cc1Br | -54.9
64 | Cc1ccccc1-c1ncc(CN2CCN(C3CCCCC3)C(CCO)C2)cn1 (centres unmarked) | -17.4
65 | CCC(C)(NC(=O)Cc1c[nH]c2ccccc12)C(=O)NC1CCCCC1 (centres unmarked) | 2.32
66 | Cn1c(CNC(=O)OC(C)(C)C)nnc1SCC(=O)N1CCOCC1 | 8.91

Row | Structure (SMILES) | hERG current change (%, negative = inhibition) at 10uM [%]
67 | CC(C)C(=O)N1CCN(c2ccccc2NC(=O)Cc2ccc(Cl)cc2)CC1 | -69.7
68 | Cc1ccc(-n2cccn2)c(CN2CCCC(CNC(=O)c3ccc(F)cc3)C2)c1 (centres unmarked) | -75.5
69 | Cl.OCCN1CCN(c2nc(NCc3ccco3)c3ccccc3n2)CC1 | -75.3
70 | O=C(c1ccc([N+](=O)[O-])cc1)N1CCN(Cc2ccccc2)CC1 | -66.4
71 | O=C(O)C(Cc1ccccc1)N1C(=O)c2c(Cl)c(Cl)c(Cl)c(Cl)c2C1=O (centres unmarked) | 3
72 | Fc1ccccc1CNc1ncnc2sccc12 | 11.9
73 | COc1ccc(-c2c/c(=N\c3nc(-c4ccccc4)c(C)s3)c3ccccc3o2)cc1O | 4.17
74 | Cc1ccc(CSCc2ccc(C(=O)NCCCN3CCOCC3)o2)cc1 | -51.8
75 | CC(C(=O)N1CCc2ccccc21)N1CCN(Cc2ccccc2)CC1 (centres unmarked) | -34
76 | CN(C)CCN(C(=O)c1ccc2ccccc2c1)c1nc2ccc(F)cc2s1.Cl | 11.1
77 | CCN(Cc1ccncc1)Cc1ccc(Br)cc1.O=C(O)C(=O)O | -5.38
78 | O=C(Nc1ccccc1)Nc1nnc(Cc2ccc(F)cc2)s1 | 20.1
79 | Cc1cccc(CCNC(=O)COc2cc(=O)n(C)c3ccccc23)c1 | -17.6
80 | Cc1ccc(-n2c(=O)c3c(C)c(C)sc3n(Cc3cc(=O)n4ccccc4n3)c2=O)cc1C | -4.43
81 | COc1ccc(NC(=O)/C=C/c2ccc(OC(F)F)cc2)cn1 | -24.7
82 | COc1ccc2c(c1)nc(SCC(=O)C(C)(C)C)n2C | -2.82
83 | Clc1ccc(CNc2nnnn2-c2ccccc2)c(Cl)c1 | 20.7
84 | CC(O)C(=O)O.COc1ccc(CN(CC(O)COc2cccc3[nH]cc(C)c23)C(C)(C)C)cc1 (centres unmarked) | -60.6
85 | CCOc1ccc(-n2c(SCc3cc(=O)oc4cc(C)ccc34)nnc2-c2cccnc2)cc1 | -70.7
86 | Cc1ccc(OCc2nnc(SCC(=O)c3ccccc3)n2-c2ccccc2)cc1 | 1.75
